Reference: PubChem BioAssay AID1578 (Sanford-Burnham Center for Chemical Genomics, 2009)
Where “and” joins values, the source holds several entries; their conditions need not be identical. Identical values can stand only once. Out of some 290,000 compounds screened, about 3,000 (1%) were called active. The sample holds actives, similar compounds and a random draw of the others, so the mix is not that of the screen. Cut-off read from the data, not from the text of the source: active = inhibition mostly above about 36% (no sharp cut-off); inactive = mostly below about 34%. A structure can be active in one record and inactive in another.

assay: inhibition of NOD1-driven NF-kB reporter – cell-based, luminescence, uHTS, primary screen (AID 1578); conditions: NOD1-driven NF-kB luciferase reporter cells, at 4 µM, stronger effect = higher value;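 note: HEK-293T reporter cells stimulated with the NOD1 agonist gamma-tri-DAP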

inhibition, 36% (inactive) and 65.2% (active):
O=C(O)CSc1cccc2cccnc12

inhibition, inactive:
COc1ccc(CCNC(=O)c2ccc(-c3ccc([N+](=O)[O-])cc3Cl)o2)cc1 4.2%
Cc1ccc2c(c1)C1CN(C)CCC1N2C(=S)Nc1ccc(Cl)cc1Cl (stereo not drawn) 13%
O=c1cc(-c2c(F)c(F)c(F)c(F)c2F)oc2ccccc12 36.7%
COc1ccc(-c2coc3c(C)c4oc(=O)c(CCC(=O)O)c(C)c4cc23)cc1 10.4%
CCOc1cccc(N2C(=O)CC(NCc3ccc(S(N)(=O)=O)cc3)C2=O)c1 (stereo not drawn) -9.2%
CCN1C(=O)N(CC)C2NC(=S)NC21 (stereo not drawn) 8.6%
O=C(O)CCCCCN1C(=O)C2CCCCC2C1=O (stereo not drawn) -26.7%
O=C(NS(=O)(=O)Nc1ccc(Br)cn1)c1c[nH]c2ccccc12 31.1%
Cc1ccc(O)c(C(=O)c2cc(C#N)c(=O)n(C(C)c3ccccc3)c2)c1 (stereo not drawn) -4.6%
CC(=O)N1CCOc2ccc(S(=O)(=O)NC(C)c3ccccc3)cc21 (stereo not drawn) 1.8%
COc1ncnc2c1oc1nc(C(C)C)c3c(c12)CC(C)(C)OC3 -12.3%
COC(=O)c1ccccc1NC(=O)NCc1ccccn1 -25.3%
CCC(O)(CC)C(=O)NN(C(=O)CCl)c1ccccc1 -63.3%
CC1CN(S(=O)(=O)c2ccccc2)CC(C)O1 (stereo not drawn) -8.4%
COCc1[nH]nc2c1C(c1ccc(OC)c(OC)c1)C(C#N)=C(N)O2 (stereo not drawn) -5.1%
COc1cccc(NC(=O)c2ccc(NC(=O)C(C)(C)C)cc2)c1 -63%
Cc1cc(C)nc(SCc2nnc(SCC(=O)Nc3c(C)cccc3C)o2)n1 -14%
COc1ccc2c(c1)C(C)=CC(C)(C)N2S(=O)(=O)c1ccc(NC(C)=O)cc1 31.4%
COc1ccccc1NC(=S)N1CCc2cc(OC)c(OC)cc2C1 -30%
Cc1ccc2c(Cl)cc(Cl)c(OCC(=O)NC(C)(C)C)c2n1 -11.5%
C[C@]12C=CC(=O)C=C1CC[C@@H]1C2C(O)C[C@@]2(C)C1CC[C@]2(O)C(=O)COC(=O)CCC(=O)NC(CC(=O)O)C(=O)O (stereo partly drawn) -8.1%
CCN(CC(=O)Nc1ccc(NC(C)=O)cc1)C(=O)C1COc2ccccc2O1 (stereo not drawn) -17.6%
Cn1ccnc1C(=O)c1ccc(N)cc1 -32.6%
Cc1ccc(C)c(N2CCN(CCCNC(=O)Cn3cc4c(n3)CCC(C)C4)CC2)c1 (stereo not drawn) -16.2%
CCOc1ccc(-c2nc(CSCC(=O)N3CCN(C(=O)c4ccco4)CC3)c(C)o2)cc1 -28.8%
N#Cc1cc(NCC2CCCO2)c([N+](=O)[O-])cc1C#N (stereo not drawn) -23.8%
CCN1CCN(C(c2cccs2)C(C)NC(=O)C(=O)N2CCCCC2)CC1 (stereo not drawn) -23.8%
CCc1c(C)nc2ncnn2c1NCCc1ccccc1 24%
CC(=O)c1c(O)c2ccccc2n(C)c1=O -26%
Cc1csc2ncnc(NCCc3ccccn3)c12 37%
COc1cc(/C=C/C(=O)N2C(=O)c3cccc(N)c3C2=O)cc(OC)c1OC 17.4%
COc1cccc(/C=N/N2CCN(C3c4ccccc4-c4ccccc43)CC2)c1O -6.4%
Oc1c(Br)cc(Br)cc1CNn1cnnc1 5.1%
O=C(NCCCN1CCN(c2ccccc2F)CC1)C1CC(=O)N(C2CCCC2)C1 (stereo not drawn) 14.3%
C/C(=N\NC(=O)C1CC1(c1ccccc1)c1ccccc1)c1cccc([N+](=O)[O-])c1 (stereo not drawn) -12.5%
CC1CCN(S(=O)(=O)c2ccc3c(c2)NC(=O)CS3)CC1 -43.2%
Cc1c(CCO)c(=O)[nH]n1S(=O)(=O)c1ccc(F)cc1 -15.6%
O=C(CSc1cccc2cccnc12)OCC(=O)c1ccc(Br)cc1 3.3%
COc1ccc2c(c1)N(C)/C(=C/c1cccc[n+]1C)S2 2.2%
CC(=O)C1=C(O)C(=O)N(Cc2ccccc2)C1c1ccco1 (stereo not drawn) -9.8%
COCCn1c(SCC(=O)Nc2ccccc2C(F)(F)F)nc2ccccc2c1=O -11.7%
Fc1ccc(-n2ncc3c(SCc4cccnc4)ncnc32)cc1 -6.1%
Cc1cc(C(=O)CSc2n[nH]c(-c3ccccc3F)n2)c(C)n1Cc1cccs1 29.2%
Cc1ccc(C(=O)COC(=O)CCC(=O)Nc2cc(Cl)ccc2Cl)cc1[N+](=O)[O-] 7.9%
Cc1nnc2n(c1=O)C(CS(=O)(=O)c1ccccc1)CS2 (stereo not drawn) 9.4%
CCOC(=O)C1=C(CSc2nc3ccccc3s2)NC(=O)NC1c1cccc([N+](=O)[O-])c1 (stereo not drawn) 32.6%
Cc1[nH]n(-c2ccccc2)c(=O)c1/C=N/N1CCOCC1 6.6%
O=Cc1cn(CCC(=O)O)nc1-c1cccc2ccccc12 -38.4%
CN1CCN(c2nc(-c3ccccc3)cc(C(F)(F)F)n2)CC1 -26.3%
O=C1c2ccccc2-c2onc3c(Oc4ccccc4)cc(O)c1c23 -15.3%
COc1ccc(Cn2c(=O)[nH]c3cc(C(=O)N4CCN(c5ccccn5)CC4)ccc3c2=O)cc1 -10.7%
CC(=O)c1nnn(-c2c(F)cccc2F)c1C -11.8%
O=C(N/C(=C\c1cccs1)C(=O)N1CCOCC1)c1ccco1 -12.2%
COc1ccc(OC)c2c1C(=O)c1ccccc1C2=O -6.7%
N/C(=N/S(=O)(=O)c1ccccc1)c1cccc([N+](=O)[O-])c1 2%
COc1ccc(/C=C/c2ccc3cccc(O)c3n2)cc1Br 6.9%
Cc1nn(-c2ccc(Cl)c(Cl)c2)c(C)c1C(=O)O -17.4%
C[C@@H](CN=[N+]=[N-])CN1CC[C@H](C(C)(C)C)CCC1=O -15.8%
CC(C)(C)C(=O)NC(NC(=S)Nc1sc2c(c1C#N)CCCC2)C(Cl)(Cl)Cl (stereo not drawn) 46.4%
O=C(NC(=S)NCCc1ccccc1)c1ccco1 -69.5%
Cc1ccc2c(c1)cc(CN(Cc1cccnc1)C(=O)c1ccccc1)c1nnnn12 -33.2%
O=S(=O)(NCc1ccc(F)cc1)c1ccc(-n2cnnn2)cc1 -14.1%
Cc1cc(Cl)ccc1OCC(=O)NCCCCc1ccccc1 -5.1%
CCOc1ccc(C(=O)C(CN2CCOCC2)c2ccccc2)cc1 (stereo not drawn) -28.1%
Cc1ccc(C(NC(=O)N2CCOCC2)=C(Cl)Cl)cc1F 32.1%
COc1ccc(CCN2CC(C(=O)NC3CCCCC3)CC2=O)cc1OC (stereo not drawn) -2%
C=C1CCC[C@]2(C)C[C@H]3OC(=O)C(CN[C@@H](C)c4ccccc4)[C@H]3CC12 (stereo partly drawn) -16.5%
O=C(N/N=C/c1ccc(OC(=O)c2ccccc2Cl)cc1)c1ccccn1 -55.2%
COc1cc(OC)c(OC)cc1/C=C1\CCC(C2CCCC2)C1=O (stereo not drawn) -28.9%
N#C/C(=C\c1ccc([N+](=O)[O-])cc1)c1ccccn1 -27.2%
CCCCCCc1cc2cc(C(=O)Nc3cccc(OC)c3)c(=O)oc2cc1O 59.9%
CCN1CCN(C(=O)COCc2cc(-c3ccc4c(c3)OCO4)on2)CC1 -17.7%
COc1cccc(OCC(O)CN2CCN(c3ccccc3)CC2)c1 (stereo not drawn) 2.2% and -2.1%
Cc1ccnc(NC(=O)/C=C/c2ccccc2[N+](=O)[O-])c1 -40.4%
CCOc1ccccc1NC(=O)c1ccc(CN2CCc3ccccc3C2)cc1 25.2%
CCN(CC)c1ccc(/C=C(\C#N)c2ccccn2)cc1 -55.6%

inhibition, active:
O=C(Cn1[nH]c(=O)c2ccccc2c1=O)Nc1cccc(S(=O)(=O)N2CCCCCC2)c1 55%
NC(=O)N/N=C(/CCCCCC/C(=N\NC(N)=O)c1ccccc1)c1ccccc1 36.6%
CCn1c(C)nc2cc(-c3nc4n(n3)Cc3ccccc3-4)ccc21 94%
N#CC(c1nc2ccccc2nc1N1CCCCC1)S(=O)(=O)c1ccc(Cl)cc1 (stereo not drawn) 88.1%
Cc1ccc(CSC2=NCCN2S(=O)(=O)c2ccc(F)cc2)cc1 48.3%
O=c1c2ccccc2cnn1-c1nc2ccccc2[nH]1 99.7%
Fc1ccc(NC(=S)Nc2ccc(F)c(Cl)c2)cc1Cl 74.1%
CCn1c(SCC(=O)N/N=C/c2ccccc2OCC(=O)O)nnc1-c1ccc(C(C)(C)C)cc1 86.7%
CC1=NNC(=O)/C1=C\c1cn(-c2ccccc2)nc1-c1ccccc1 64.7%
CC(=O)NCc1ccc(C(=O)CCl)s1 88.3%
ClCc1nc2ccccc2c2ccccc12 64.7%
CN1C2CCC1/C(=C\c1ccc(F)cc1)C(=O)/C2=C/c1ccc(F)cc1 77.7%
CCN(CC)C(=S)SSC(=S)N(CC)CC 91.1%
O=NN(CCc1ccncc1)c1ccc(OCc2ccccc2)cc1 43.7%
O=C(/C(N=Nc1cccc(C(F)(F)F)c1)=C(/O)c1cccs1)C(F)(F)F 58.5%
O=[N+]([O-])c1ccc(N2CCN(C(=S)NCc3ccc(Cl)cc3)CC2)cc1 89%
